Measurements as given in PubChem BioAssay (NCI).
The panel holds about 83,000 compounds, 20% with a hit somewhere; the sample as a whole holds those more often.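 Cell lines were cultured in 96-well plates, exposed to a single compound concentration, and assessed for percent growth 48 hours later.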 Values without a mark were called inactive. Activity calls are given as the source filed them. Rule for the calls: active = growth percent below 10; inactive = the rest.

How the values were obtained:
Experiment in all cases: NCI-60 one-dose screen, 48 h (100 = growth as untreated, 0 = no growth, -100 = all killed)
SR leukemia = settings: 10 µM unless noted
RPMI-8226 leukemia = settings: 10 µM unless noted
OVCAR-8 ovarian = settings: 10 µM unless noted
OVCAR-5 ovarian = settings: 10 µM unless noted
IGROV1 ovarian = settings: 10 µM unless noted
OVCAR-3 ovarian = settings: 10 µM unless noted
HS 578T breast = settings: 10 µM
NCI/ADR-RES ovarian = settings: 10 µM unless noted
BT-549 breast = settings: 10 µM unless noted
MDA-MB-435 melanoma = settings: 10 µM unless noted
SW-620 colon = settings: 10 µM unless noted
MCF7 breast = settings: 10 µM unless noted
HCT-116 colon = settings: 10 µM unless noted
HCC-2998 colon = settings: 10 µM unless noted
KM12 colon = settings: 10 µM unless noted
SK-OV-3 ovarian = settings: 10 µM unless noted
T-47D breast = settings: 10 µM unless noted
OVCAR-4 ovarian = settings: 10 µM unless noted

| SMILES | growth (SR leukemia) | growth (RPMI-8226 leukemia) | growth (OVCAR-8 ovarian) | growth (OVCAR-5 ovarian) | growth (IGROV1 ovarian) | growth (OVCAR-3 ovarian) | growth (HS 578T breast) | growth (NCI/ADR-RES ovarian) | growth (BT-549 breast) | growth (MDA-MB-435 melanoma) | growth (SW-620 colon) | growth (MCF7 breast) | growth (HCT-116 colon) | growth (HCC-2998 colon) | growth (KM12 colon) | growth (SK-OV-3 ovarian) | growth (T-47D breast) | growth (OVCAR-4 ovarian) |
| --- | --- | --- | --- | --- | --- | --- | --- | --- | --- | --- | --- | --- | --- | --- | --- | --- | --- | --- |
| CCc1ccc(Nc2ncnc3c2cnn3-c2cccc(Br)c2)cc1 | 108% | 117% | 93.3% | 102% | 113% | 103% | 103% | 100% | 95.8% | 98% | 99.6% | 102% | 96.1% | 98.1% | 106% |  |  |  |
| COc1ccc2[nH]c(O)c(/C=c3/ccc4c(c3)N=C(c3ccc(F)cc3)N=4)c2c1 | 59.8% | 76.5% | 76.9% | 113% | -7.41% (active) | 75.3% | 51.1% |  | 26.7% | 57.8% | 41.3% | 41.7% | -22.6% (active) | 104% | 74.9% | 62.9% | 28.3% |  |
| Nc1c(C(=O)c2ccc(Br)cc2)sc2nc3c(cc12)CCCC3 | 65.3% | 94.6% | 98.7% |  | 108% | 95.4% | 109% | 85.7% | 89.4% | 49.9% | 105% | 88.4% |  | 99.6% | 75.4% | 106% | 101% | 105% |
| CN1CCN(Cc2ccc(NC(=O)c3cncc(C#Cc4ncc5cnccn45)c3)cc2C(F)(F)F)CC1 | 50.8% | 44.3% | 70% |  | 42.2% | 69.6% | 52.2% | 92.7% | 63.7% | 39.3% | 22% | 36% | 16.6% | 43.1% | 13.2% | 42.8% |  | 41.3% |
| Fc1cc(-c2nnc3sc(-c4ccc(Cl)cc4)nn23)c(Cl)cc1Cl | 61.1% | 102% | 100% | 101% | 100% |  | 66.1% | 104% | 106% |  | 96.5% | 86.7% | 94.6% | 106% | 95.6% | 107% | 87% |  |
| COc1c(B(O)O)cccc1-c1nc2c(F)cc3n[nH]c(C)c3c2c2c1CCCC2 | 42% | 6.03% (active) | 17.3% | 8.74% (active) | 16.3% | 9.19% (active) | 9.55% (active) | 36.4% | 21.2% | 21.2% | 15.3% | 15% | 10.5% | 51.7% | 20.5% |  |  |  |
| CCCCCCCCCCCCCC[N+](C)(C)CCCCCCCCCCCCCC | 35.7% | 12.6% | 49.6% | 79.9% | 9.59% (active) | 87.5% |  |  | 92.3% | 39.4% | 76% | 77.3% | 51.4% | 62.1% | 76.2% | 85.5% | 57.5% |  |
| CCCCNCC(O)c1cc2c(Cl)cc(Cl)cc2c2cc(C(F)(F)F)ccc12 (stereo not drawn) | -68% (active) | -38.8% (active) | -56% (active) |  | -65.2% (active) | -91.1% (active) | -51.6% (active) | -64% (active) | 11.9% | -52.7% (active) | -68.2% (active) | -83.5% (active) | -91.7% (active) | -72% (active) | -89.4% (active) | -22.8% (active) | -74.6% (active) | -89.7% (active) |
| CC(C)N=C1CCCC1C(=S)SSC(=S)C1CCCC1=NC(C)C (stereo not drawn) | 47.7% | 59.5% | 61.7% | 93.9% |  | 44.8% | 75.9% |  | 82.2% | 61.7% | 74.9% | 56.9% | 51.4% | 116% | 101% | 110% | 47% |  |
| CCOC(=O)Nc1ccc2nc(-c3cscn3)[nH]c2c1 | 23.3% | 43.1% | 57.8% | 85.9% | 42.6% | 22.8% | 64.7% |  | 48.6% | -40.5% (active) | 19.8% | 34% | 21.6% | 65.7% | 34.3% | 56.5% | 44.5% |  |
| Cc1n(Cc2ccc3ccccc3n2)cc[n+]1Cc1ccc2ccccc2n1 | 48.8% | 24.6% | 97.9% |  | 64.4% | 54.8% | 92.1% | 98.7% | 72.8% | 63% | 90.4% | 61.5% | 83.3% | 62.8% | 50.6% | 91.1% | 27.2% | 24.1% |
| COc1cc(NCCCCC(C)N)c2nccc(C)c2c1 (stereo not drawn) | 98.7% | 75.2% | 97% | 81.6% |  | 73.5% | 80.2% | 100% | 94.5% | 106% | 93.3% | 4.24% (active) | 99.2% | 63.9% | 94.7% | 93.3% | 48.1% |  |
| COc1ccccc1NC(=O)OCC12COCN1COC2 | 93.8% | 99.8% | 96% |  | 109% | 116% | 110% | 107% | 117% | 102% | 101% | 92.4% |  | 116% | 107% | 105% | 102% | 105% |
| COc1cc2c(cc1OCCCOc1cc3c(cc1OC)C(=O)N1CCC[C@H]1C=N3)C=CC(C)(C)O2 | 25.8% | 48% | 89.2% |  | 92.1% | 109% | 45.7% | 109% | -0.137% (active) | 101% | 18.1% | 39.3% | 61% | 100% | 109% | 112% | 62.6% | 110% |
| Fc1cnccc1-c1nc2ccc3[nH]ncc3c2c2c1CCCC2 | 34.1% | 37.6% | 30.2% | 45.2% | 12.1% | 30.4% | 10.8% | 32.3% | 16.1% | 10.4% | 14.6% | 34.7% |  | 37.5% | 18.4% | -21.2% (active) |  |  |
| CC1C2CCC(C2)C1COCCOCCO (stereo not drawn) | 105% | 108% | 102% | 107% | 113% | 112% | 110% | 104% | 104% | 110% | 101% | 105% | 108% | 105% | 110% |  | 98.7% |  |
| COc1ccc2c(c1)CCCC21C(=O)Nc2ccccc21 (stereo not drawn) | 80.5% | 96.9% | 95.5% |  | 102% | 69.6% | 107% | 104% | 101% | 101% | 107% | 95.7% | 102% | 112% | 97.5% | 100% | 85.2% | 98.8% |
| Cc1c(O)c(=O)n(-c2ccccc2)n1C | 91.4% | 104% | 109% |  | 117% | 108% | 127% | 105% | 109% | 109% | 114% | 101% | 109% | 97.3% | 105% | 105% | 99.5% | 111% |
| c1ccc(C(CC2=NCCCN2)c2ccccc2)cc1 | 103% | 116% | 101% | 95.9% | 108% | 117% | 95.7% |  | 95.1% | 94% | 100% | 94.1% | 97.3% | 102% | 99.7% | 95.5% | 101% |  |
